Data: PubChem BioAssay (NCI)
Several values for one entry are separate records, joined by “and”; a condition that tells them apart may be missing. Equal entries are not always repeated. About 83,000 compounds went through this panel and 20% of them were active in at least one assay; those are over-represented in the sample as a whole.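 96-well plates, one dose, 48 hours. Percent growth reported; active if below 10.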 Activity calls are given as the source filed them.

system: MDA-MB-468 breast; assay: NCI-60 one-dose screen, 48 h (100 = growth as untreated, 0 = no growth, -100 = all killed); details: 10 µM unless noted

Row | SMILES | growth
1 | O=C(Nc1ccc(-n2cc(-c3ccncc3)c(-c3ccc(Cl)c(O)c3)n2)cc1)c1ccc(Cl)c(C(F)(F)F)c1 | -12% (active)
2 | CN1CCN(Cc2ccc(NC(=O)c3ccc(C(C)(C)C)c(C#Cc4cnc5cccnn45)c3)cc2C(F)(F)F)CC1 | -6.22% (active)
3 | CCCCN(CCCC)C(=O)CC | 113% (inactive)
4 | C=C(C)[C@@H]1CC[C@]2(C=O)CC[C@]3(C)[C@H](CC[C@@H]4[C@@]5(C)CCCNC(C)(C)[C@@H]5CC[C@]43C)[C@@H]12 | 64.6% (inactive)
5 | O=C1OC2(c3ccccc31)c1ccccc1-c1ccccc12 | 40.2% (inactive)
6 | COCCCNC1=C(C#N)C(=O)NC(c2cccs2)S1 (configuration not stated) | 93.8% (inactive)
7 | CCn1cc(C(=O)O)c(=O)c2cc(F)c(N3CCN(CC(=O)Nc4ccc(S(=O)(=O)Nc5nccc(C)n5)cc4)C(C)C3)c(F)c21 (configuration not stated) | 96.4% (inactive)
8 | COc1cc2nc3c(=O)n(CCN(C)C)cnn3c(=O)c2cc1OC | 104% (inactive)
9 | O=[N+]([O-])c1ccc(O)c(-c2nc3ccccc3s2)c1 | 63.5% (inactive)
10 | C#C[C@@]1(O)[C@@H](CO)O[C@@H](n2ccc3c(N)ncnc32)[C@@H]1O | -45.3% (active)
11 | CC(=O)ON=C1C=CC(=C(C#N)c2ccccc2)C=C1 | 19% (inactive)
12 | NS(=O)(=O)OCC1OC(n2cnc3cncnc32)C(O)C1O (configuration not stated) | 5.51% [0.1 µM] (active) and -18.9% [0.1 µM] (active)
13 | CN=S(=O)(OCCCCCOS(=O)(=NC)c1ccc(C)cc1)c1ccc(C)cc1 (configuration not stated) | 83.3% (inactive)
14 | Cc1cc(C)c(N2C(=O)CC(Sc3ccccc3N)C2=O)c(C)c1 (configuration not stated) | 45.6% (inactive)
15 | [N-]=[N+]=NCc1ncc(-c2ccc(C(F)(F)F)cc2)c(NC2CCCCCC2)n1 | 103% [50 µM] (inactive)
16 | COc1cc2ncnc(Oc3ccc(NC(=O)Nc4ccc(C5(C#N)CCCC5)cc4)c4ccccc34)c2cc1OC | 38.2% (inactive)
17 | O=C(Nc1ccc2ncnc(Nc3ccc(Oc4cccc(F)c4)c(Cl)c3)c2c1)c1ccc(CN2CCOCC2)cc1 | 18.8% (inactive)
18 | COc1ccc(-c2cc(-c3ccccc3)nc(NCCNc3ccnc4cc(Cl)ccc34)n2)cc1 | -73.7% (active)
19 | COc1cc(C2c3cc4c(cc3C(OC(=O)C[n+]3ccccc3)C3COC(=O)C23)OCO4)cc(OC)c1OC (configuration not stated) | 5.13% (active)

Row | SMILES | growth
20 | O=C1CC(c2ccc(O)c(O)c2)Oc2cc(O)c([C@@H]3O[C@H](CO)[C@@H](O)[C@H](O)[C@H]3O)c(O)c21 (some centres not stated) | 106% (inactive)
21 | CSc1nc2ccc(C)cc2cc1/C=N/O | 101% (inactive)
22 | Oc1ccccc1N=Cc1c(O)ccc2ccccc12 | 83.2% (inactive)
23 | CC(C)(C)NCCC(O)c1cc(C(F)(F)F)nc2c(C(F)(F)F)cccc12 (configuration not stated) | 70.9% (inactive)
24 | Cc1cc(Br)nnc1Br | 101% (inactive)
25 | O=C(O)CCC(=O)Nc1nnc(-c2ccccc2)s1 | 116% (inactive)
26 | N/C(=N\C(N)=N\c1nc2ccccc2s1)c1ccncc1 | 56.6% (inactive)
27 | CCCCCCCC[Si](OCC)(OCC)OCC | 97.5% (inactive)
28 | Cc1cccc(NC(=O)Nc2ccc(-n3cnc4cc(-c5ccc(O)cc5)ccc43)cc2)c1 | 38.4% (inactive)
29 | O=C1NC(=O)/C(=C\c2ccccc2)C2=C1CCCC2 | 95.3% (inactive)
30 | CCN(CC)CCCNC(=O)c1ccc(N)cc1O | 85.7% (inactive)
31 | COCCOc1ccc2ncc(C#Cc3cncc(C(=O)Nc4ccc(CN5CCN(C)CC5)c(C(F)(F)F)c4)c3)n2n1 | 7.9% (active)
32 | CC1O[C@@H](OC2[C@H](OC(=O)/C=C/c3ccc(O)c(O)c3)C(COC3O[C@H](C)C(O)C(O)[C@@H]3O)O[C@@H](OCCc3ccc(O)c(O)c3)[C@H]2O)[C@@H](O)C(O)[C@H]1O (some centres not stated) | 106% (inactive)
33 | Nc1nc(N)c2c(n1)NC(c1ccc(F)cc1)CC(c1ccc(Nc3nc(NCCO)nc(Nc4ccc(Cl)cc4)n3)cc1)=N2 (configuration not stated) | -68.5% (active)
34 | O=C(/C=C/c1cc(CN2CCOCC2)c(O)c2ncccc12)c1cc(CN2CCOCC2)c(O)c2ncccc12 | 4.37% (active)
35 | COc1cc(CNc2oc(-c3ccccc3)c(-c3ccccc3)c2C#N)cc(CN2CCN(C)CC2)c1O | 57.4% (inactive)
36 | O=C(Nc1ccc(Cl)cc1F)c1cc(F)ccc1O | 3.61% (active)
37 | CC(C)(C)OC(=O)NC(CSCc1ccccc1)C(=O)ON1C(=O)CCC1=O (configuration not stated) | 115% (inactive)
